{
  "source": "the supplement of paper PMC8728848",
  "test_in_all_cases": "glycan array binding signal (z-score within array); higher = stronger binding",
  "conditions_in_all_cases": "glycan notation: IUPAC condensed, linker removed",
  "key": {"[1]": {"target": "Gal6P(b1-4)GlcNAc", "summary_of_the_method": "(§1)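 Glycan array data were curated from 3228 arrays in the Consortium for Functional Glycomics database and kept only where the protein sequence was available. Glycan names were converted to IUPAC-condensed notation, and columns mapping to the same glycan were averaged. The binding signal is a within-array Z-score, averaged across arrays of the same protein sequence at different concentrations or buffers and across linkers. Negative Z-scores can be read as non-binding.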"}, "[2]": {"target": "GalNAc(a1-3)Gal", "summary_of_the_method": "as §1"}, "[3]": {"target": "GalNAc(a1-3)GalNAc", "summary_of_the_method": "as §1"}, "[4]": {"target": "GalNAc(b1-4)GlcNAc", "summary_of_the_method": "as §1"}, "[5]": {"target": "GlcNAc(a1-4)Gal(b1-4)GlcNAc(b1-3)Gal(b1-4)GlcNAc(b1-3)Gal(b1-4)GlcNAc", "summary_of_the_method": "as §1"}, "[6]": {"target": "GlcNAc(b1-3)Gal(b1-4)GlcNAc(b1-2)[GlcNAc(b1-3)Gal(b1-4)GlcNAc(b1-6)]Man(a1-6)[GlcNAc(b1-3)Gal(b1-4)GlcNAc(b1-2)Man(a1-3)]Man(b1-4)GlcNAc(b1-4)GlcNAc", "summary_of_the_method": "as §1"}, "[7]": {"target": "GlcNAc(b1-3)Gal(b1-4)GlcNAc(b1-3)Gal(b1-4)GlcNAc", "summary_of_the_method": "as §1"}, "[8]": {"target": "GlcNAc(b1-3)Gal(b1-4)GlcNAc(b1-3)Gal(b1-4)GlcNAc(b1-3)Gal(b1-4)GlcNAc(b1-2)Man(a1-3)[GlcNAc(b1-3)Gal(b1-4)GlcNAc(b1-3)Gal(b1-4)GlcNAc(b1-3)Gal(b1-4)GlcNAc(b1-2)Man(a1-6)]Man(b1-4)GlcNAc(b1-4)[Fuc(a1-6)]GlcNAc", "summary_of_the_method": "as §1"}, "[9]": {"target": "GlcNAc(b1-3)Gal(b1-4)GlcNAc(b1-3)[GlcNAc(b1-3)Gal(b1-4)GlcNAc(b1-3)]GalNAc", "summary_of_the_method": "as §1"}, "[10]": {"target": "GlcNAc(b1-3)[GlcNAc(b1-4)][GlcNAc(b1-6)]GlcNAc", "summary_of_the_method": "as §1"}, "[11]": {"target": "GlcNAc(b1-3)[GlcNAc(b1-6)]GalNAc", "summary_of_the_method": "as §1"}, "[12]": {"target": "GlcNAc(b1-4)GlcNAc(b1-4)GlcNAc", "summary_of_the_method": "as §1"}, "[13]": {"target": "Kdn(a2-3)Gal(b1-3)GlcNAc", "summary_of_the_method": "as §1"}, "[14]": {"target": "Man(a1-2)Man(a1-2)Man(a1-3)Man", "summary_of_the_method": "as §1"}, "[15]": {"target": "Man(a1-2)Man(a1-2)Man(a1-6)[Man(a1-3)]Man", "summary_of_the_method": "as §1"}, "[16]": {"target": "Man(a1-2)Man(a1-3)Man", "summary_of_the_method": "as §1"}, "[17]": {"target": "Man(a1-2)Man(a1-3)[Man(a1-2)Man(a1-6)]Man", "summary_of_the_method": "as §1"}, "[18]": {"target": "Man(a1-2)Man(a1-3)[Man(a1-2)Man(a1-6)]Man(a1-6)[Man(a1-2)Man(a1-2)Man(a1-3)]Man", "summary_of_the_method": "as §1"}, "[19]": {"target": "Man(a1-2)Man(a1-6)[Man(a1-3)]Man(a1-6)[Man(a1-2)Man(a1-2)Man(a1-3)]Man(b1-4)GlcNAc(b1-4)GlcNAc", "summary_of_the_method": "as §1"}, "[20]": {"target": "Man(a1-3)[Man(a1-6)]Man", "summary_of_the_method": "as §1"}, "[21]": {"target": "Man(a1-3)[Man(a1-6)]Man(a1-6)[Man(a1-2)Man(a1-3)]Man(b1-4)GlcNAc(b1-4)GlcNAc", "summary_of_the_method": "as §1"}, "[22]": {"target": "Neu5Ac(a2-3)Gal(b1-3)GalNAc(b1-4)Gal(b1-4)Glc", "summary_of_the_method": "as §1"}, "[23]": {"target": "Neu5Ac(a2-3)Gal(b1-3)GlcNAc6S", "summary_of_the_method": "as §1"}, "[24]": {"target": "Neu5Ac(a2-3)Gal(b1-3)[GlcNAc(b1-6)]GalNAc", "summary_of_the_method": "as §1"}, "[25]": {"target": "Neu5Ac(a2-3)Gal(b1-3)[Neu5Ac(a2-6)]GalNAc", "summary_of_the_method": "as §1"}, "[26]": {"target": "Neu5Ac(a2-3)Gal(b1-4)GlcNAc(b1-2)Man(a1-3)[GlcNAc(b1-4)][Neu5Ac(a2-3)Gal(b1-4)GlcNAc(b1-2)Man(a1-6)]Man(b1-4)GlcNAc(b1-4)GlcNAc", "summary_of_the_method": "as §1"}, "[27]": {"target": "Neu5Ac(a2-3)Gal(b1-4)GlcNAc(b1-3)Gal(b1-3)GlcNAc", "summary_of_the_method": "as §1"}, "[28]": {"target": "Neu5Ac(a2-3)Gal(b1-4)GlcNAc(b1-3)Gal(b1-4)GlcNAc(b1-3)Gal(b1-4)GlcNAc(b1-2)Man(a1-3)[Neu5Ac(a2-3)Gal(b1-4)GlcNAc(b1-3)Gal(b1-4)GlcNAc(b1-3)Gal(b1-4)GlcNAc(b1-2)Man(a1-6)]GalNAc", "summary_of_the_method": "as §1"}, "[29]": {"target": "Neu5Ac(a2-3)Gal(b1-4)[Fuc(a1-3)]GlcNAc(b1-6)[Gal(b1-3)]GalNAc", "summary_of_the_method": "as §1"}, "[30]": {"target": "Neu5Ac(a2-6)Gal(b1-4)GlcNAc(b1-2)Man(a1-3)[Neu5Ac(a2-6)Gal(b1-4)GlcNAc(b1-2)Man(a1-6)]Man(b1-4)GlcNAc(b1-4)[Fuc(a1-6)]GlcNAc", "summary_of_the_method": "as §1"}, "[31]": {"target": "Neu5Ac(a2-6)Gal(b1-4)GlcNAc(b1-2)Man(a1-6)Man(b1-4)GlcNAc(b1-4)GlcNAc", "summary_of_the_method": "as §1"}, "[32]": {"target": "Neu5Ac(a2-6)Gal(b1-4)GlcNAc(b1-6)GalNAc", "summary_of_the_method": "as §1"}},
  "note": "Only a selection was taken, and the strongest signals are over-represented in it overall.",
  "data": [
    {"binder": "Mincle (Bos taurus) (protein) MNSSTSPASQTERRCFSFQLFSWAIAGTSILLLSACFITRCVVTYSIFQLCDEKKFQPPGDSMELSCYNDGSGSVKNCCPLKWFHFQSSCYLFSPDTMSWRASLKNCSSMGAHLVVINTQEEQEFLYYTKPRKKEFYIGLTDQVTEGQWQWVDGTPFTKSLSFWDAGEPNNLVIVEDCATIRDSSNPRQNWNDVPCFFNMFRVCEMPERKI", "values": [
      {"measurement": "glycan array binding signal (z-score)", "setting": "[1]", "value": -0.035},
      {"measurement": "glycan array binding signal (z-score)", "setting": "[2]", "value": -1.18},
      {"measurement": "glycan array binding signal (z-score)", "setting": "[3]", "value": 0.166},
      {"measurement": "glycan array binding signal (z-score)", "setting": "[4]", "value": -0.149},
      {"measurement": "glycan array binding signal (z-score)", "setting": "[5]", "value": 0.104},
      {"measurement": "glycan array binding signal (z-score)", "setting": "[6]", "value": 1.42},
      {"measurement": "glycan array binding signal (z-score)", "setting": "[7]", "value": -0.57},
      {"measurement": "glycan array binding signal (z-score)", "setting": "[8]", "value": -0.142},
      {"measurement": "glycan array binding signal (z-score)", "setting": "[9]", "value": 0.084},
      {"measurement": "glycan array binding signal (z-score)", "setting": "[10]", "value": 5.17},
      {"measurement": "glycan array binding signal (z-score)", "setting": "[11]", "value": 0.888},
      {"measurement": "glycan array binding signal (z-score)", "setting": "[12]", "value": -0.899},
      {"measurement": "glycan array binding signal (z-score)", "setting": "[13]", "value": 0.033},
      {"measurement": "glycan array binding signal (z-score)", "setting": "[14]", "value": 6.56},
      {"measurement": "glycan array binding signal (z-score)", "setting": "[15]", "value": 4.79},
      {"measurement": "glycan array binding signal (z-score)", "setting": "[16]", "value": 3.01},
      {"measurement": "glycan array binding signal (z-score)", "setting": "[17]", "value": 7.29},
      {"measurement": "glycan array binding signal (z-score)", "setting": "[18]", "value": 3.54},
      {"measurement": "glycan array binding signal (z-score)", "setting": "[19]", "value": 0.474},
      {"measurement": "glycan array binding signal (z-score)", "setting": "[20]", "value": 6.16},
      {"measurement": "glycan array binding signal (z-score)", "setting": "[21]", "value": 3.43},
      {"measurement": "glycan array binding signal (z-score)", "setting": "[22]", "value": -1.13},
      {"measurement": "glycan array binding signal (z-score)", "setting": "[23]", "value": 1.11},
      {"measurement": "glycan array binding signal (z-score)", "setting": "[24]", "value": -0.595},
      {"measurement": "glycan array binding signal (z-score)", "setting": "[25]", "value": -0.943},
      {"measurement": "glycan array binding signal (z-score)", "setting": "[26]", "value": 0.061},
      {"measurement": "glycan array binding signal (z-score)", "setting": "[27]", "value": 0.02},
      {"measurement": "glycan array binding signal (z-score)", "setting": "[28]", "value": 4.3},
      {"measurement": "glycan array binding signal (z-score)", "setting": "[29]", "value": 0.16},
      {"measurement": "glycan array binding signal (z-score)", "setting": "[30]", "value": 0.527},
      {"measurement": "glycan array binding signal (z-score)", "setting": "[31]", "value": 0.271},
      {"measurement": "glycan array binding signal (z-score)", "setting": "[32]", "value": 0.439}
    ]}
  ]
}
